The campaign covered roughly 5,500 compounds. About 2,000 (36%) were called active. Another 18% or so got no clear call; they are omitted. Rule as the data show it: active = normalized growth mostly below about 0.91 (no sharp cut-off); inconclusive = no clear call, values can overlap the other calls; inactive = mostly above about 0.92. The list shows a part of the results.
Test: chemical genetic growth profiling, strain panel (AID 1159580);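 also: tested at 20 µM; growth read once vehicle control cultures reached saturation at 30 °C; 1 = growth at the plate median or of vehicle wells; lower values mean less growth of the strain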
Settings: growth OD

Measured: normalized growth

COc1ccc(-c2cc(=O)c3c(O)cc(O)cc3o2)cc1
inactive: S. cerevisiae deletion strains, locus YJR075W, strain HOC1, hits give low values 0.976 | S. cerevisiae deletion strains, locus YKL009W, strain mrt4, hits give low values 0.94 | S. cerevisiae deletion strains, locus YKL068W, hits give low values 0.979 | S. cerevisiae deletion strains, locus YKL085W, strain MDH1 (second series), hits give low values 0.98 | S. cerevisiae deletion strains, locus YKL085W, strain MDH1, hits give low values 0.98 | S. cerevisiae deletion strains, locus YKL160W, strain elf1, hits give low values 0.928 | S. cerevisiae deletion strains, locus YKL190W, strain CNB1, hits give low values 0.985 | S. cerevisiae deletion strains, locus YKR001C, strain vps1, hits give low values 0.991 | S. cerevisiae deletion strains, locus YKR026C, strain gcn3, hits give low values 0.994 | S. cerevisiae deletion strains, locus YKR091W, strain srl3, hits give low values 0.997 | S. cerevisiae deletion strains, locus YLL001W, strain dnm1, hits give low values 0.954 | S. cerevisiae deletion strains, locus YLL026W, hits give low values 0.997 | S. cerevisiae deletion strains, locus YLL041C, strain sdh2, hits give low values 0.996 | S. cerevisiae deletion strains, locus YLR027C, strain aat2, hits give low values 0.97 | S. cerevisiae deletion strains, locus YLR039C, strain RIC1, hits give low values 0.975 | S. cerevisiae deletion strains, locus YLR058C, strain SHM2, hits give low values 0.998 | S. cerevisiae deletion strains, locus YLR102C, strain apc9, hits give low values 0.984 | S. cerevisiae deletion strains, locus YLR221C, strain rsa3, hits give low values 0.986 | S. cerevisiae deletion strains, locus YLR258W, strain gsy2, hits give low values 0.97 | S. cerevisiae deletion strains, locus YLR262C, strain YPT6 (second series), hits give low values 0.908 | S. cerevisiae deletion strains, locus YLR262C, strain YPT6, hits give low values 0.92 | S. cerevisiae deletion strains, locus YLR268W, strain sec22, hits give low values 0.985 | S. cerevisiae deletion strains, locus YLR320W, strain mms22, hits give low values 0.97 | S. cerevisiae deletion strains, locus YLR330W, strain CHS5, hits give low values 0.989 | S. cerevisiae deletion strains, locus YLR342W, strain FKS1 (second series), hits give low values 1.11 | S. cerevisiae deletion strains, locus YLR342W, strain FKS1, hits give low values 1.01 | S. cerevisiae deletion strains, locus YLR357W, strain rsc2, hits give low values 1.01 | S. cerevisiae deletion strains, locus YLR370C, strain arc18, hits give low values 0.98 | S. cerevisiae deletion strains, locus YLR371W, strain rom2, hits give low values 0.99 | S. cerevisiae deletion strains, locus YLR384C, strain iki3, hits give low values 1.02 | S. cerevisiae deletion strains, locus YLR418C, strain cdc73, hits give low values 0.957 | S. cerevisiae deletion strains, locus YML016C, strain PPZ1, hits give low values 1.02 | S. cerevisiae deletion strains, locus YML032C, strain rad52, hits give low values 1 | S. cerevisiae deletion strains, locus YML120C, strain ndi1, hits give low values 0.952 | S. cerevisiae deletion strains, locus YML124C, strain tub3, hits give low values 0.99 | S. cerevisiae deletion strains, locus YMR058W, strain fet3, hits give low values 0.983 | S. cerevisiae deletion strains, locus YMR078C, strain ctf18, hits give low values 0.981 | S. cerevisiae deletion strains, locus YMR125W, strain sto1, hits give low values 0.979 | S. cerevisiae deletion strains, locus YMR129W, hits give low values 0.991 | S. cerevisiae deletion strains, locus YMR205C, strain PFK2, hits give low values 0.968 | S. cerevisiae deletion strains, locus YMR223W, strain ubp8, hits give low values 0.982 | S. cerevisiae deletion strains, locus YMR231W, strain pep5, hits give low values 1.01 | S. cerevisiae deletion strains, locus YMR263W, strain SAP30, hits give low values 0.975 | S. cerevisiae deletion strains, locus YMR307W, strain GAS1, hits give low values 1.21 | S. cerevisiae deletion strains, locus YNL067W, strain RPL9B, hits give low values 0.946 | S. cerevisiae deletion strains, locus YNL071W, strain lat1, hits give low values 0.952 | S. cerevisiae deletion strains, locus YNL209W, strain ssb2, hits give low values 0.967 | S. cerevisiae deletion strains, locus YNL233W, strain BNI4, hits give low values 0.984 | S. cerevisiae deletion strains, locus YNL248C, strain rpa49, hits give low values 1.03 | S. cerevisiae deletion strains, locus YNL250W, strain rad50, hits give low values 0.966 | S. cerevisiae deletion strains, locus YNL271C, strain bni1, hits give low values 0.98 | S. cerevisiae deletion strains, locus YNL298W, strain CLA4, hits give low values 0.994 | S. cerevisiae deletion strains, locus YNL307C, strain MCK1, hits give low values 0.978 | S. cerevisiae deletion strains, locus YNL322C, strain KRE1 (second series), hits give low values 0.984 | S. cerevisiae deletion strains, locus YNR049C, strain mso1, hits give low values 0.994 | S. cerevisiae deletion strains, locus YNR052C, strain pop2, hits give low values 0.973 | S. cerevisiae deletion strains, locus YOL012C, strain htz1 0.966 | S. cerevisiae deletion strains, locus YOL147C, strain pex11, hits give low values 0.99 | S. cerevisiae deletion strains, locus YOR001W, strain rrp6, hits give low values 1 | S. cerevisiae deletion strains, locus YOR061W, strain CKA2, hits give low values 0.991 | S. cerevisiae deletion strains, locus YOR069W, strain VPS5, hits give low values 1 | S. cerevisiae deletion strains, locus YOR070C, strain gyp1, hits give low values 0.968 | S. cerevisiae deletion strains, locus YOR080W, strain dia2, hits give low values 1 | S. cerevisiae deletion strains, locus YOR083W, strain WHI5, hits give low values 0.917 | S. cerevisiae deletion strains, locus YOR106W, strain vam3, hits give low values 0.93 | S. cerevisiae deletion strains, locus YOR136W, strain idh2, hits give low values 0.984 | S. cerevisiae deletion strains, locus YOR144C, strain elg1, hits give low values 1 | S. cerevisiae deletion strains, locus YOR184W, strain ser1, hits give low values 0.978 | S. cerevisiae deletion strains, locus YOR231W, strain MKK1, hits give low values 0.869 | S. cerevisiae deletion strains, locus YOR265W, strain rbl2, hits give low values 0.984 | S. cerevisiae deletion strains, locus YOR270C, strain vph1, hits give low values 0.95 | S. cerevisiae deletion strains, locus YOR290C, strain snf2, hits give low values 0.868 | S. cerevisiae deletion strains, locus YOR316C, strain cot1, hits give low values 0.987 | S. cerevisiae deletion strains, locus YPL051W, strain arl3, hits give low values 0.963 | S. cerevisiae deletion strains, locus YPL055C, strain LGE1, hits give low values 0.982 | S. cerevisiae deletion strains, locus YPL078C, strain atp4, hits give low values 0.92 | S. cerevisiae deletion strains, locus YPL106C, strain sse1, hits give low values 0.946 | S. cerevisiae deletion strains, locus YPL240C, strain hsp82, hits give low values 0.994 | S. cerevisiae deletion strains, locus YPL241C, strain CIN2, hits give low values 0.999 | S. cerevisiae deletion strains, locus YPR119W, strain clb2, hits give low values 0.983 | S. cerevisiae deletion strains, locus YPR141C, strain kar3, hits give low values 0.985 | S. cerevisiae deletion strains, locus YPR163C, strain tif3, hits give low values 0.991 | S. cerevisiae deletion strains, locus YPR167C, strain met16, hits give low values 0.985 | S. cerevisiae deletion strains, strain wtn01, hits give low values 1 | S. cerevisiae strains, strain wild type, hits give low values 0.991
active: S. cerevisiae deletion strains, locus YLR113W, strain HOG1, hits give low values 0.694 | S. cerevisiae deletion strains, locus YNL183C, strain NPR1, hits give low values 0.784 | S. cerevisiae deletion strains, locus YPL256C, strain CLN2, hits give low values 0.756
